Values without a mark were called inactive. Inconclusive results are not listed. A call without a number means that no potency is given here. The source made the active and inactive calls. Unless noted, the call rests on the fitted dose curve; in most records, active means well fitted curve in the direction sought with a large enough effect in the repeat runs; inconclusive means weak or mixed curves; inactive means no such curve, though single readings can be large; an effect the other way counts as inactive or inconclusive.
What was measured:
[1] = qHTS assay to identify small molecule antagonists of the estrogen receptor alpha (ER-alpha) signaling pathway using the BG1 cell line in the presence of 0.1 nM 17-beta-estradiol - cell viability counter screen (AID 1259241); further: nearly all actives have a fitted effect of over 40% in size
How it was run: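 The cell line endogenously expresses full-length ER-alpha and carries four EREs driving luciferase. Cells are cultured 5 days hormone-free, treated 22 hr with compounds and 0.1 nM estradiol, then viability is read by fluorescence.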

[2] = qHTS assay to identify small molecule antagonists of the androgen receptor (AR) signaling pathway using the MDA cell line in the presence of 0.5 nM R1881 - cell viability counter screen (AID 1259242); further: nearly all actives have a fitted effect of over 45% in size
How it was run: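 Cytotoxicity toward MDA-kb2 cells is measured by CellTiter-Fluor live-cell protease fluorescence after 16 hr compound exposure at 37C in the presence of 0.5 nM R1881 stimulator.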

[3] = target: Estrogen receptor (Homo sapiens) (UniProt P03372); assay: qHTS assay to identify small molecule antagonists of the estrogen receptor alpha (ER-alpha) signaling pathway using the BG1 cell line in the presence of 0.1 nM 17-beta-estradiol (AID 1259244); further: nearly all actives have a fitted effect of over 50% in size
How it was run: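 After 5 days in hormone-depleted medium (charcoal-stripped serum, no phenol red), VM7Luc4E2 cells were seeded, incubated 24 h, then co-treated with compound and 0.1 nM (final) estradiol for 22 h before luminescence detection.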

[4] = qHTS assay to identify small molecule phospholipidosis (PLD) inducers (AID 1259344; active means well fitted curve in the direction sought with a large enough effect; an effect the other way counts as inactive or inconclusive)
How it was run: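 Fluorescent phospholipid staining (LipidTOX Red) measured by automated microscopy in fixed HepG2 cells after 24 h treatment; nuclei counterstained with Hoechst 33342; amiodarone as reference inducer.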

[5] = qHTS assay to identify small molecule HDAC inhibitors (AID 1259364); further: top concentration of the series differs between compounds; nearly all actives have a fitted effect of over 45% in size
How it was run: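 Homogeneous cell-based luminescent assay of endogenous class I/II HDAC activity; HCT-116 cells, 2 h compound exposure, 30 min HDAC-Glo development at RT.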

[6] = qHTS assay to identify small molecule HDAC inhibitors - cell viability counter screen (AID 1259365); further: series mostly up to about 92 µM; nearly all actives have a fitted effect of over 50% in size
How it was run: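 Viability readout: CellTiter-Glo luminescence. Wild-type HCT-116 cells, 2hr compound treatment following overnight attachment at 37 C.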

[7] = qHTS assay to identify small molecule antagonists of the sonic hedgehog signaling (Shh) pathway - cell viability counter screen (AID 1259367); further: nearly all actives have a fitted effect of over 55% in size
How it was run: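 Using CellTiter-Fluor, viability of Gli1-Luc reporter 3T3 cells is read by fluorescence in the wells used for the Shh luciferase assay. Treatment lasts 23 hr with conditioned medium, then reagent 1 hr at 37C.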

[8] = qHTS assay to identify small molecule agonists of the sonic hedgehog signaling (Shh) pathway (AID 1259368; calls by dose curve;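 further: NIH/3T3-derived 3T3Gli1-Luc cells carrying a stable Gli1-driven firefly luciferase reporter; series mostly up to about 92 µM; nearly all actives have a fitted effect of over 15% in size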)
How it was run: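 Steps: seed 3T3 Gli1-Luc cells, incubate 4 hr at 37 C, pin-transfer compounds in DMSO alongside a positive control, incubate 24 hr, add luciferase detection reagent, wait 30 min at room temperature, read luminescence.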

[9] = qHTS assay to identify small molecule antagonists of the sonic hedgehog signaling (Shh) pathway (AID 1259369; calls by dose curve; further: nearly all actives have a fitted effect of over 45% in size; further: potency means the concentration at half of the fitted maximal effect)
How it was run: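 Inhibition of Shh signalling is measured as reduced Gli1-response-element firefly luciferase output in an NIH/3T3-derived stable reporter clone stimulated with conditioned medium for 24hr.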

[10] = target: Estrogen receptor beta (Homo sapiens) (UniProt Q92731); assay: qHTS assay to identify small molecule antagonists of the estrogen receptor beta (ER-beta) signaling pathway (AID 1259378; active means well fitted inhibition curve with a large enough effect in the signal ratio in the repeat runs, not every such curve was filed as active; the % refers to the signal ratio)
How it was run: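 Antagonist mode: compounds added to beta-lactamase reporter HEK293T ER-beta-UAS cells stimulated with E2 (1nM final), 16 hr at 37C. LiveBLAzer B/G FRET substrate, 2 hours room temperature, fluorescence read-out.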

[11] = qHTS assay to identify small molecule agonists of the androgen receptor (AR) signaling pathway in the presence of an antagonist - cell viability counter screen (AID 1259379);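 further: MDA-kb2 human breast cancer cells carrying an MMTV luciferase reporter; series mostly up to about 92 µM; nearly all actives have a fitted effect of over 25% in size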
How it was run: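 Fluorescence from CellTiter-Fluor, added after 15 hr and read 1 hr later, gave cell viability. Cells were MDA-kb2 exposed to compounds (15 concentrations) in the presence of 3.0uM nilutamide at 37C, 0% CO2.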

[12] = qHTS assay to identify small molecule agonists of the estrogen receptor beta (ER-beta) signaling pathway - cell viability counter screen (AID 1259380); further: nearly all actives have a fitted effect of over 30% in size
How it was run: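 Same-well viability counter screen. Cells: ER-beta-UAS-bla HEK293T, plated 6 hr before compound, in 2% charcoal-stripped FBS. Compound exposure 16 hr, 37C; viability by CellTiter-Glo luminescence after 30 min at room temperature.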

[13] = qHTS assay to identify small molecule antagonists of the estrogen receptor beta (ER-beta) signaling pathway - cell viability counter screen (AID 1259382);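 further: HEK293T cells carrying ER-beta-UAS-bla reporter stimulated with estradiol; series mostly up to about 92 µM; nearly all actives have a fitted effect of over 55% in size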
How it was run: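 Following a 6 hr plating period, HEK293T cells carrying a UAS-driven beta-lactamase reporter under ER-beta control received compounds and 1nM E2 (final). After 16 hr at 37C and 2 hr substrate loading, CellTiter-Glo luminescence indicated viability.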

[14] = target: Estrogen receptor (Homo sapiens) (UniProt P03372); assay: qHTS assay to identify small molecule agonists of the estrogen receptor alpha (ER-alpha) signaling pathway in the presence of an antagonist (AID 1259383; calls by dose curve; further: nearly all actives have a fitted effect of over 15% in size; further: potency means the concentration at half of the fitted maximal effect; on activation: top concentration of the series differs between compounds)
How it was run: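 Cells are hormone-deprived for 5 days (charcoal-stripped FBS, no phenol red), plated for 24hr, spiked with 10.0nM ICI-182,780, then dosed at 15 concentrations. After 22hr at 37C, ONE-Glo luminescence reports ERE-luciferase activity.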

[15] = qHTS assay to identify small molecule agonists or antagonists of the thyroid stimulating hormone receptor (TSHR) signaling pathway - wild type cell line counter screen (AID 1259384; calls by dose curve)
How it was run: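 Counter screen in untransfected Hek293: compounds (15-point titration, triplicate) plus phosphodiesterase inhibitor Ro20-1724 added after 18 h plating; 30 min RT. Intracellular cAMP via competitive d2/cryptate immunoassay, 1 h incubation.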

[16] = target: Thyrotropin receptor (Homo sapiens) (UniProt P16473); assay: qHTS assay to identify small molecule antagonists of the thyroid stimulating hormone receptor (TSHR) signaling pathway (AID 1259385; calls by dose curve; further: nearly all actives have a fitted effect of over 20% in size)
How it was run: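 Antagonist mode: compound-treated TSHR-expressing HEK293 cells were stimulated with 1.5 ng/mL TSH (final) in presence of Ro20-1724 for 30 min at RT. HTRF cAMP detection after 1 h; each compound tested at 15 concentrations, triplicate.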

[17] = qHTS assay to identify small molecule agonists of the sonic hedgehog signaling (Shh) pathway - cell viability counter screen (AID 1259366); further: nearly all actives have a fitted effect of over 50% in size
How it was run: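 Viability measured fluorometrically (CellTiter-Fluor, 1hr, 37C) in 3T3 Gli1-Luc reporter cells after 23hr compound exposure within a 24hr incubation at 37C/5% CO2.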

[18] = target: Estrogen receptor beta (Homo sapiens) (UniProt Q92731); assay: qHTS assay to identify small molecule agonists of the estrogen receptor beta (ER-beta) signaling pathway (AID 1259377; active means well fitted activation curve with a large enough effect in the signal ratio in the repeat runs, not every such curve was filed as active; the % refers to the signal ratio; further: potency means the concentration at half of the fitted maximal effect)
How it was run: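 A UAS-controlled beta-lactamase reporter in ER-beta-UAS-bla HEK293T cells reports receptor activation. Compounds act for 16 hr at 37C in 2% charcoal-stripped serum, and a FRET substrate is read by fluorescence after 2 hours.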

Thyrotropin receptor (Homo sapiens), sequence (P16473 whole entry, looked up): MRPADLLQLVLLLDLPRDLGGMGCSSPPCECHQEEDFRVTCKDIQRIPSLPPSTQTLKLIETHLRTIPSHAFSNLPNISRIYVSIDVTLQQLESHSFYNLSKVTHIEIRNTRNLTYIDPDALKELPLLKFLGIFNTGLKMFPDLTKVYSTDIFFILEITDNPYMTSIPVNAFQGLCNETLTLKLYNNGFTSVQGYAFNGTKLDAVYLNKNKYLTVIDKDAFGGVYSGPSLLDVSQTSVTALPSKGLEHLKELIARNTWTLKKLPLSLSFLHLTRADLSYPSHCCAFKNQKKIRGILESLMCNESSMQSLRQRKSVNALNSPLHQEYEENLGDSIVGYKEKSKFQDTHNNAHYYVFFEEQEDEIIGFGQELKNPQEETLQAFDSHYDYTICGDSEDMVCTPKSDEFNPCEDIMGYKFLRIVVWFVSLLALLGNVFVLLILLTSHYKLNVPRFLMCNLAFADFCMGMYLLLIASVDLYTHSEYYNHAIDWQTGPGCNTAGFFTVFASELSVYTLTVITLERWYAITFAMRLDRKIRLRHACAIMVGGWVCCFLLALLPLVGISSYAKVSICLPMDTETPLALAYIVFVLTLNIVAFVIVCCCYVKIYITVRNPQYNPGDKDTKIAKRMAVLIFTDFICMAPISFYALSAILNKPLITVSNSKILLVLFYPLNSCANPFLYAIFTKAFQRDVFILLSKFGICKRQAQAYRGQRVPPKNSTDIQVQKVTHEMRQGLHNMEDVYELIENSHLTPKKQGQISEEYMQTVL
Estrogen receptor beta (Homo sapiens), sequence (Q92731 whole entry, looked up): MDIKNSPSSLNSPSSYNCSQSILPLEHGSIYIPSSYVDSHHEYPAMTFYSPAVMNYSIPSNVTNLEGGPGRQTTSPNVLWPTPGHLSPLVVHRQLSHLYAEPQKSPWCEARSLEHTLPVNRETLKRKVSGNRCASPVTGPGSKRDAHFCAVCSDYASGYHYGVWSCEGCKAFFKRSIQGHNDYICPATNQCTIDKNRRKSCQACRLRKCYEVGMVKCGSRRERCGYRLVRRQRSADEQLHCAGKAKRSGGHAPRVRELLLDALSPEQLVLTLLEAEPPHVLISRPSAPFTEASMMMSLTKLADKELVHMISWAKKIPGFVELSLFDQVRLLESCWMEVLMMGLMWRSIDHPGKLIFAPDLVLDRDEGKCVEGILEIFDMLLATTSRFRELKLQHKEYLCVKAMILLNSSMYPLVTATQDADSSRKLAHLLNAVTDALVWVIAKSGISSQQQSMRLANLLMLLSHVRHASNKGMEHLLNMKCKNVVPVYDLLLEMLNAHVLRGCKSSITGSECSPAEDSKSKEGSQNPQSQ
Estrogen receptor (Homo sapiens), sequence (P03372 whole entry, looked up): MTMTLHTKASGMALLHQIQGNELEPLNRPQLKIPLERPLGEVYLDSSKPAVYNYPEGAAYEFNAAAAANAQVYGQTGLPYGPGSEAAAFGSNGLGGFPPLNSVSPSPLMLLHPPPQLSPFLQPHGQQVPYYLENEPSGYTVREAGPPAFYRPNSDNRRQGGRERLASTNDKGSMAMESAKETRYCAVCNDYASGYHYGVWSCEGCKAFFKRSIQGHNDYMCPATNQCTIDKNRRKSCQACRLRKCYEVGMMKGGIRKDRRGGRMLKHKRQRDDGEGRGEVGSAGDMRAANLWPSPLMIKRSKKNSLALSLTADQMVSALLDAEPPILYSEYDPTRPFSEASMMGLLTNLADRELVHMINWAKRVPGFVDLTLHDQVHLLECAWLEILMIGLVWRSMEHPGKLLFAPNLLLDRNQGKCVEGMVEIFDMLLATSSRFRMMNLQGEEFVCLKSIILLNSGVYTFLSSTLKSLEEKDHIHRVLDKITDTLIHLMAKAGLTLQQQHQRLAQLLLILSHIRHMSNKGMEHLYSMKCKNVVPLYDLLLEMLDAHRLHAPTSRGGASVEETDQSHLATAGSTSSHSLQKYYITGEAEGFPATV

Row | Compound | Potency [1] | Potency [2] | Potency [3] | Potency [4] | Potency [5] | outcome [6] | Potency [7] | outcome [8] | Potency [9] | Potency [10] | Potency [11] | Potency [12] | Potency [13] | Potency [14] | Potency [15] | Potency [16] | Potency [17] | Potency [18] | PLD induction [4]
1 | Nc1nc(N)c2nc(CNc3ccc(C(=O)N[C@@H](CCC(=O)O)C(=O)O)cc3)cnc2n1 | inactive | inactive | inactive | inactive | inactive | inactive | inactive | inactive | inactive | inactive | inactive | inactive | inactive | inactive | inactive | inactive | – | – | –
2 | CCN(CC)C(C)CN1c2ccccc2Sc2ccccc21 (centres undefined) | inactive | inactive | inactive | inactive | inactive | inactive | inactive | inactive | – | inactive | inactive | inactive | inactive | inactive | inactive | inactive | inactive | – | –
3 | O=C(O)Cn1c(C(=O)Nc2nc(-c3ccccc3Cl)cs2)cc2ccccc21 | inactive | inactive | inactive | inactive | inactive | inactive | inactive | inactive | inactive | – | inactive | – | inactive | inactive | inactive | inactive | inactive | – | –
4 | Oc1ccc(Sc2ccc(O)cc2)cc1 | inactive | inactive | inactive | – | inactive | inactive | inactive | inactive | 20.3 µM (active) | – | – | – | inactive | 14.4 µM (active) | inactive | – | inactive | 6.42 µM (active) | –
5 | CN(c1nccc(=O)[nH]1)C1CCN(c2nc3ccccc3n2Cc2ccc(F)cc2)CC1 | inactive | inactive | inactive | inactive | inactive | inactive | inactive | inactive | inactive | – | – | – | inactive | inactive | inactive | inactive | inactive | – | –
6 | CN(C)CC[C@@H](c1ccc(Br)cc1)c1ccccn1 | inactive | inactive | inactive | inactive | inactive | inactive | inactive | inactive | – | – | inactive | – | inactive | inactive | – | – | inactive | – | –
7 | OC(CCN1CCCCC1)(c1ccccc1)C1CCCCC1 (centres undefined) | inactive | inactive | inactive | inactive | inactive | inactive | inactive | inactive | 8.41 µM (active) | inactive | inactive | inactive | inactive | inactive | inactive | – | inactive | – | –
8 | CCCCCCCCCC(=O)OCC | inactive | inactive | inactive | – | inactive | inactive | inactive | inactive | inactive | inactive | inactive | inactive | inactive | inactive | – | inactive | inactive | – | –
9 | CCCCCCCCCC=O | inactive | inactive | inactive | – | inactive | inactive | inactive | inactive | inactive | – | – | inactive | inactive | inactive | – | inactive | inactive | inactive | –
10 | CCCCOc1cc(C(=O)OCCN(CC)CC)ccc1N | inactive | inactive | inactive | inactive | inactive | inactive | inactive | inactive | – | inactive | – | inactive | inactive | inactive | – | – | inactive | inactive | –
11 | CC(=O)O[C@H]1C[C@@H]2CC[C@@H]3[C@H](CC[C@@]4(C)[C@H]3C[C@H]([N+]3(C)CCCCC3)[C@@H]4OC(C)=O)[C@@]2(C)C[C@@H]1N1CCCCC1 | inactive | inactive | inactive | inactive | inactive | inactive | inactive | inactive | inactive | – | inactive | inactive | inactive | inactive | – | inactive | inactive | – | –
12 | Cc1ccccc1N=Nc1ccc(N=Nc2c(O)ccc3ccccc23)c(C)c1 | inactive | inactive | inactive | inactive | – | inactive | inactive | inactive | – | – | – | inactive | inactive | inactive | inactive | inactive | inactive | – | –
13 | O=C(NN1CCCC1)NS(=O)(=O)c1ccc(Cl)cc1 | inactive | inactive | inactive | – | inactive | inactive | inactive | inactive | inactive | inactive | – | inactive | inactive | inactive | inactive | inactive | inactive | – | 14% [at 7.66 µM]

— PubChem BioAssay (Tox21)
